Results as given in ChEMBL document CHEMBL3988442, “University of Dundee, Small-Polar-MMV Screening Library” (2021).
For some assays here: Results with a measured potency or affinity are listed apart.

How the values were obtained:
Set-up in all cases: scale not given: direction of the effect not stated beside the values
[1] = target: Protein translocase subunit SecA (Escherichia coli (strain K12)) (UniProt P10408); test: Assay to Identify E. coli SecA ATPase Inhibitors; assay type: functional; details: 30 µM
[2] = target: T1, Ubiquitin-activating enzyme e1, putative (Leishmania donovani (strain BPK282A1)) (UniProt E9BSI1); test: Leishmania donovani Ubiquitin Activating Enzyme (LdE1); assay type: functional; details: 30 µM
T1 sequence (whole entry): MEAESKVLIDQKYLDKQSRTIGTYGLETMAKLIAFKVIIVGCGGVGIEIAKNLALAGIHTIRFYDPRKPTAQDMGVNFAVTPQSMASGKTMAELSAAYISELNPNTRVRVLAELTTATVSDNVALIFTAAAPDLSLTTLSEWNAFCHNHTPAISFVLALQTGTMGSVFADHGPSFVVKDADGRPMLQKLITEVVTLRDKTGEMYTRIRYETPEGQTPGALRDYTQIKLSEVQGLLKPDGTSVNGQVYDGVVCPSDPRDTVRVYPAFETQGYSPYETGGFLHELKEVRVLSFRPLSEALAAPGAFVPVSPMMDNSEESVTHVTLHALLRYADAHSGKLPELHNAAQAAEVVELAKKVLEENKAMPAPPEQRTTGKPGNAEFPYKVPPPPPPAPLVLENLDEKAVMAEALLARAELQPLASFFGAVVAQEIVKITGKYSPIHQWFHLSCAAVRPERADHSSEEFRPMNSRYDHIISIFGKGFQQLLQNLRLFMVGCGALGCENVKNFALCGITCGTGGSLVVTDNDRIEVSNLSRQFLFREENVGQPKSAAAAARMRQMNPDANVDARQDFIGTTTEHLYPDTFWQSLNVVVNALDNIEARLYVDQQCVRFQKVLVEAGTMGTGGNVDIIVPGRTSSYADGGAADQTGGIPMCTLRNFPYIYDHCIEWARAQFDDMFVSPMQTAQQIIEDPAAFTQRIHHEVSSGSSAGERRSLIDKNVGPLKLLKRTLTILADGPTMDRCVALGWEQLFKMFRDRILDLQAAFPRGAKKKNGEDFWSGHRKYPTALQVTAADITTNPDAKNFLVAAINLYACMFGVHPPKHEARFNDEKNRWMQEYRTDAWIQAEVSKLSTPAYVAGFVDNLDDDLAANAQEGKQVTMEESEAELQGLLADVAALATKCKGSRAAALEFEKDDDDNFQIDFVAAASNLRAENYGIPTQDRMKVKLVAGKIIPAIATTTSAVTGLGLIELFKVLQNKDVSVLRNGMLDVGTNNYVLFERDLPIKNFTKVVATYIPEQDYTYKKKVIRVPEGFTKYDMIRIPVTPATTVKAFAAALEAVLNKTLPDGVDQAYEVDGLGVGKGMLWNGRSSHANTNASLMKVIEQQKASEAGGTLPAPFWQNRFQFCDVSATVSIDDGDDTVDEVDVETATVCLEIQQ

[3] = target: Sialic acid-binding Ig-like lectin 9 (Homo sapiens) (UniProt Q9Y336); test: Hs-Siglec9 ALPHAscreen SOP 20170721; details: 10 µM
[4] = test system: Trypanosoma cruzi; test: Trypanosoma cruzi phosphomannomutase and mannose-1-phosphate guanylyltransferase assay; assay type: functional; details: 10 µM
[5] = target: T2, Arginase-2, mitochondrial (Homo sapiens) (UniProt P78540); test: in vitro enzyme assay to detect the production of urea directly proportional to the activity of Arginase II; assay type: functional; details: 33.3 µM; also: in the data most compounds retested in dose-response had high values
T2 sequence (whole entry): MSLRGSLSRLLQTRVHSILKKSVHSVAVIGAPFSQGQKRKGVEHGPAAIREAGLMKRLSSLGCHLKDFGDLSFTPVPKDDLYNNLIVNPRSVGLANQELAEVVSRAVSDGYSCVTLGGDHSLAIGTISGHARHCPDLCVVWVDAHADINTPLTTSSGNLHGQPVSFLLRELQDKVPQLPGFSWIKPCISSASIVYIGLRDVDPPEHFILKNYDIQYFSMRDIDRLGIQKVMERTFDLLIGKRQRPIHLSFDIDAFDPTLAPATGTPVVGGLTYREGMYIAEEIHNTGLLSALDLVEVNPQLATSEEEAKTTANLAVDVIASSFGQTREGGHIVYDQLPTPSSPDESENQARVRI

[6] = target: T3, Proteasome subunit beta (Trypanosoma cruzi) (UniProt O96673); test: Trypanosoma cruzi proteasome chymotrypsin-like activity (TcProtChymo) assay.; also: in the data most compounds retested in dose-response had high values; assay type: functional; details: 9.37 µM
T3 sequence (whole entry): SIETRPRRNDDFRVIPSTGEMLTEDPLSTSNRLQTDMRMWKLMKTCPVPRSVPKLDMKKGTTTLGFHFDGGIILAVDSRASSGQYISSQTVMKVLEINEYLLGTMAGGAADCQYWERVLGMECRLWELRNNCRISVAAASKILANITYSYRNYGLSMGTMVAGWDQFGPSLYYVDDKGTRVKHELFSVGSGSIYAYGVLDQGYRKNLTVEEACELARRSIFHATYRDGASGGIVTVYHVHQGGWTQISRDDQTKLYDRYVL

[7] = species on record: Homo sapiens; test: To identify inhibition of the IFN signalling (Jak-Stat) pathway via expression of an eGFP reporter gene under the control of an IFN-stimulated response element (ISRE) containing MxA promoter.; assay type: functional; details: 30 µM
[8] = target: T4, Tyrosyl-tRNA synthetase, putative (Trypanosoma cruzi (strain CL Brener)) (UniProt Q4DSP6); test: Trypanosoma cruzi tyrosyl tRNA synthetase (TcYRS) _High Tyrosine SOP; assay type: functional; details: 30 µM; also: in the data most compounds retested in dose-response had high values
T4 sequence (whole entry): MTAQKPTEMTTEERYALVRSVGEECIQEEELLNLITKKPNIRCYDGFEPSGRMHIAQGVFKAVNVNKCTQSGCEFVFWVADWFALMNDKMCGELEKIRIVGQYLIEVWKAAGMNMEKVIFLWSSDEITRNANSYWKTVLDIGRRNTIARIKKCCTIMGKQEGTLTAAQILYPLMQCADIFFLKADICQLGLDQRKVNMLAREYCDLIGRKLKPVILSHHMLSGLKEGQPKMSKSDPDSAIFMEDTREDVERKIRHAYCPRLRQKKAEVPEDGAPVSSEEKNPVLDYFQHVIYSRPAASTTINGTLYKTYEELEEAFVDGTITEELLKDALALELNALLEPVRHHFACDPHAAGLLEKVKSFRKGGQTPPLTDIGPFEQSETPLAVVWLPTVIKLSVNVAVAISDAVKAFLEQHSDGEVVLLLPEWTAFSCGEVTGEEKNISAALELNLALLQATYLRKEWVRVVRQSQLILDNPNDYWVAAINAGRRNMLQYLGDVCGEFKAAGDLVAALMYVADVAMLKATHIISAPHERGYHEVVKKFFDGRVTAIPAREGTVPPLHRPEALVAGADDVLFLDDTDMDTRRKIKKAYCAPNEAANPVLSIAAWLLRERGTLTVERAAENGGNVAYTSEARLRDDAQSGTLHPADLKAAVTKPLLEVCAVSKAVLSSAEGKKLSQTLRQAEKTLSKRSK

[9] = target: T4, Tyrosyl-tRNA synthetase, putative (Trypanosoma cruzi (strain CL Brener)); test: Trypanosoma cruzi tyrosyl tRNA synthetase (TcYRS) SOP; assay type: functional; details: 30 µM
[10] = target: Chromo domain-containing protein 1 (Saccharomyces cerevisiae (strain ATCC 204508 / S288c) (Baker's yeast)) (UniProt P32657); test: ScCHD-1 Enzyme Inhibition Assay; assay type: functional; details: 30 µM; also: in the data most compounds retested in dose-response had high values
Chromo domain-containing protein 1 (Saccharomyces cerevisiae (strain ATCC 204508 / S288c) (Baker's yeast)), sequence (P32657 whole entry, the tested form may be a part): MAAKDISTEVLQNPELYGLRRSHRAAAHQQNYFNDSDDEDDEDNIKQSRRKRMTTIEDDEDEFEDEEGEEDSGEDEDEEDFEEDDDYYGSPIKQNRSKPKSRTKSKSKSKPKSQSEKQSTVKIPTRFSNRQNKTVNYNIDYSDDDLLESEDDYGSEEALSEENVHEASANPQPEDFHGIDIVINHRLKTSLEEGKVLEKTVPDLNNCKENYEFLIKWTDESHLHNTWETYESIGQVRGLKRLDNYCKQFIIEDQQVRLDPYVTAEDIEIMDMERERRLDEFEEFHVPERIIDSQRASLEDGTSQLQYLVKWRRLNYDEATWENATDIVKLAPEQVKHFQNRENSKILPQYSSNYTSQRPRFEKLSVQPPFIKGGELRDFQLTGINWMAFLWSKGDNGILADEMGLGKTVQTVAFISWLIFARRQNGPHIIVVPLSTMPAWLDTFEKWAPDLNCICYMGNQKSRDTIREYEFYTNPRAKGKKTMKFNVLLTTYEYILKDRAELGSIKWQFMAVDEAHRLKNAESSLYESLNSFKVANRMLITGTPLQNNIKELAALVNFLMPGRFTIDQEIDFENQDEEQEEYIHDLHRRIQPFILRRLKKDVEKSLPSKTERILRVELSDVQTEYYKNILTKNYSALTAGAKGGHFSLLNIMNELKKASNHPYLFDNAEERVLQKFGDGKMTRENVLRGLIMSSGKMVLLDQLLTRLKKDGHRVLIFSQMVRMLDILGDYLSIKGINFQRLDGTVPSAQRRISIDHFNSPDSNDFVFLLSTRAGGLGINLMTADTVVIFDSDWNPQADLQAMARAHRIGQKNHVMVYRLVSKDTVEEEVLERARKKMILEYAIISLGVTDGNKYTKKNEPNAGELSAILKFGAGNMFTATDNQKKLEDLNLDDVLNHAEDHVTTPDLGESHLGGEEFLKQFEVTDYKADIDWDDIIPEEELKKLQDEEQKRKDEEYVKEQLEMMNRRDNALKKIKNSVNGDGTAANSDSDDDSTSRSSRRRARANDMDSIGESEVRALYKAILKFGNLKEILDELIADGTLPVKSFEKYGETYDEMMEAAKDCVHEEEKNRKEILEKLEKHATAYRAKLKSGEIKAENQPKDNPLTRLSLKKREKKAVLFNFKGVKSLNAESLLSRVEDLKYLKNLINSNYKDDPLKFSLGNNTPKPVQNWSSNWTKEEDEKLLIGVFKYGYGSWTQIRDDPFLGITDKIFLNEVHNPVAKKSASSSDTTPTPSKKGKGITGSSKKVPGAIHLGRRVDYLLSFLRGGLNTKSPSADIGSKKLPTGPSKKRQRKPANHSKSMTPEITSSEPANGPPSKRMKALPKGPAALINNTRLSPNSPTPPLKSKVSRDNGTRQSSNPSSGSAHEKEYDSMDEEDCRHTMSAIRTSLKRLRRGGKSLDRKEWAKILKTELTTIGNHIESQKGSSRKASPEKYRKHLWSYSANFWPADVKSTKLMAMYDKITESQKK

Sialic acid-binding Ig-like lectin 9 (Homo sapiens), sequence (Q9Y336 whole entry): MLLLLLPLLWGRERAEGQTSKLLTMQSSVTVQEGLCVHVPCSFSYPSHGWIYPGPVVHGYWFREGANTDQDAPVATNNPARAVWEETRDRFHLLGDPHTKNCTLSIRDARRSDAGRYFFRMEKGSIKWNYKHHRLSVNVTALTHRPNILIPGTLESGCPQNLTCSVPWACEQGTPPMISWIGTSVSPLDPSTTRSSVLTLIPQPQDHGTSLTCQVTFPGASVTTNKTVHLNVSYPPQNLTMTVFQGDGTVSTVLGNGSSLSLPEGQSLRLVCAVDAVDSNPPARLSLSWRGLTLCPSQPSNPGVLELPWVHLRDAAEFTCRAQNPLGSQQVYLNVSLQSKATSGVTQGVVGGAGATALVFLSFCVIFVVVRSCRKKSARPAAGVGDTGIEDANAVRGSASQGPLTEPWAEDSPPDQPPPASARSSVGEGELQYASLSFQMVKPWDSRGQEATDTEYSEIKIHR
Protein translocase subunit SecA (Escherichia coli (strain K12)), sequence (P10408 whole entry): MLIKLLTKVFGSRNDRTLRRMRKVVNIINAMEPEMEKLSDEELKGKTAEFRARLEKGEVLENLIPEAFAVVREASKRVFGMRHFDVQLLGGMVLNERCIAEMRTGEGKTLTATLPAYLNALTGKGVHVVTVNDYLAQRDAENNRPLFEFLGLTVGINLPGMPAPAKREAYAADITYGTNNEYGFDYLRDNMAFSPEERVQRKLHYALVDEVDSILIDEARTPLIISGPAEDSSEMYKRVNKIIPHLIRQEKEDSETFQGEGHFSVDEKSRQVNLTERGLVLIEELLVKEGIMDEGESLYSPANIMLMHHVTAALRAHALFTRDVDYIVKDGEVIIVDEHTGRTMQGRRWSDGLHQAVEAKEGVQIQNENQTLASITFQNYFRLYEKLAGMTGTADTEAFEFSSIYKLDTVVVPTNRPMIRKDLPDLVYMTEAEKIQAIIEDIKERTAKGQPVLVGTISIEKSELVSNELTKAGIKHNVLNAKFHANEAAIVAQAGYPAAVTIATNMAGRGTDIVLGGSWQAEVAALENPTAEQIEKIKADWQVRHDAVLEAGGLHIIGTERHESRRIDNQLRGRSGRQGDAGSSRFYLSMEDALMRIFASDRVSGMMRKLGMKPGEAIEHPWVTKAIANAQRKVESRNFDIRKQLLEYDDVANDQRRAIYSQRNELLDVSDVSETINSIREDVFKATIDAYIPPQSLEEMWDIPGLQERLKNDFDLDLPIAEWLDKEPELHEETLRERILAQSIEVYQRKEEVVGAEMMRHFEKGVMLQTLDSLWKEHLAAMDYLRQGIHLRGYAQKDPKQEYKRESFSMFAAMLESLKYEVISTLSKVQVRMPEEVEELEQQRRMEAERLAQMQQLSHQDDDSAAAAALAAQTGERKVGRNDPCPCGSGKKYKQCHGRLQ

Compound | Percent Effect [1] [%] | Percent Effect [2] [%] | Percent Effect [3] [%] | Percent Effect [4] [%] | Percent Effect [5] [%] | Percent Effect [6] [%] | Percent Effect [7] [%] | Percent Effect [8] [%] | Percent Effect [9] [%] | Percent Effect [10] [%]
O=C(Cn1cccnc1=O)NCCc1ccc2c(c1)OCCO2 | -2.08 | 16 | -6.16 | -5.22 | 1.77 | 18.9 | 9.16 | 1.58 | 7.69 | -8.6
CCn1ccnc1CNCC1CCCN1c1cc(NC)ncn1 (stereo not given) | -2.03 | 0 | 1.76 | -5.62 | 2.66 | 4.5 | 12.1 | 4.74 | 5.13 | -7.63
c1cncc(N2CCOCC3(CCCN(c4nncs4)C3)C2)c1 (stereo not given) | -4.46 | -3.9 | -2.68 | -1.27 | -2.02 | 7.33 | 2.84 | 2.63 | 7.69 | 3.64
Cc1ncsc1CCC(=O)N1CCCC[C@H](N(C)C)C1 | -5.77 | 13.5 | 14.4 | 9.02 | 52.8 | 13.7 | 16.9 | 7.98 | 21.9 | -3.1
Cc1cc(NCc2cc3n(n2)CCCN(C(=O)N(C)C)C3)ncn1 | -14.3 | 2.7 | 3.53 | -1.84 | 1.05 | 3.42 | 4.33 | 1.6 | 4.88 | 0.382
CCc1nc(CN2CCCN(C(=O)c3cn[nH]c3CC)CC2)cs1 | 0.744 | 17.9 | -17.5 | -0.282 | -6.97 | 10.2 | -6.8 | 6.22 | 13.2 | -6.17
CN(Cc1cn2ccccc2c1C#N)C1CCCN(c2cccnn2)C1 (stereo not given) | -1.94 | -15.6 | 10.5 | 1.31 | -3.07 | 13.7 | 6.2 | 13.7 | 9.41 | -7.9
CN1CCC/C1=N\S(=O)(=O)c1ccc(NC(=O)c2cccs2)cc1 | 0.351 | 15.6 | -0.824 | 3.73 | -3.48 | 12.5 | 8.73 | 7.84 | 21.2 | -10.9
O=S(=O)(c1ccccc1Cl)N1CCc2nc(C3CCNCC3)ncc2C1 | -4.22 | 1.33 | 8.22 | 3.75 | -1.33 | 12.2 | 34.8 | 6.35 | 12.5 | -26.2
CS(=O)(=O)N1CCC2(CC1)CC(CC(=O)NC1CC1)c1ccccc12 (stereo not given) | -4.87 | 9.09 | 1.58 | 2.04 | -3.24 | 15.4 | -6.07 | 4.74 | 10.3 | 0.815
O=S(=O)(CCCN1CCCC1Cn1cccn1)c1ccccc1 (stereo not given) | -5.34 | 7.79 | 19.1 | -2.24 | -0.205 | 7.19 | 2.19 | 6.86 | 16.5 | -5.4
Cc1cccc(CN2C[C@@H]3CN(C(=O)[C@H]4CCCO4)C[C@@H]3C2=O)c1 | -6.54 | 24.7 | 2.65 | 3 | -2.28 | 16.4 | 5.56 | 9.66 | 20 | -6.96
CC(C)NC(=O)[C@@H](NC(=O)N1CCN(c2ccc(Cl)cc2)CC1)C(C)C | -9.49 | -5.41 | -0.377 | -3.78 | -3.85 | 12.2 | 31.6 | 0.532 | -4.88 | -2.5
CCCn1nc2c(cc1=O)CN(CC(=O)Nc1ccncc1)CC2 | -3.45 | 10.4 | 6.89 | -3.17 | 2.25 | 17.2 | 3.95 | 3.92 | 11.8 | -14.2
O=C(c1ccncc1)N1CCCC2(COCCN(c3ccccc3)C2)C1 (stereo not given) | -5.29 | -1.3 | -2.94 | -6.72 | -5.26 | 20 | 0.424 | 6.84 | 7.69 | -1.75
Cc1cc(NCc2cccnc2)n2nc(C)cc2n1 | -3.79 | 2.7 | 4.53 | -2.62 | 1.75 | 16.9 | 17.8 | 4.79 | 14.6 | -3.52
Cc1nccn1Cc1nnc(C2CCCN(Cc3cccnc3)C2)n1C (stereo not given) | -4.77 | 16.2 | 4.69 | 5.53 | -6.64 | 12.3 | 5.04 | 9.04 | 14.6 | -2.63
CC(C)CN1C[C@@H]2CN(C(=O)[C@H]3CCCO3)C[C@@H]2C1=O | -2.4 | 16.9 | -1.93 | -7.13 | 3.65 | 5.06 | 7.85 | -5.8 | 12.5 | -5.7
CCc1[nH]ncc1C(=O)N1CCCC(n2cccn2)C1 (stereo not given) | -3.15 | 13.3 | 7.05 | -2.21 | 4.88 | 7.38 | -9.13 | 4.74 | 15.4 | -7.04
CCn1cc2c(n1)C(COC)CN(Cc1ccccn1)C2 (stereo not given) | -4.98 | 9.09 | -6.05 | -2.43 | -2.43 | 16.7 | 34.2 | 2.63 | 7.69 | -3.98
CC(C)(C)C(=O)N1C[C@H](c2ccsc2)[C@H]2CN(Cc3cccs3)CC[C@H]21 | -0.241 | 17.3 | -5.01 | 2.37 | 2.65 | 17.1 | 56.8 | 2.12 | 17.5 | -22
CN1CCN(c2cc(CNC(=O)c3ccc(=O)n(C)c3)ccn2)CC1 | -2.29 | 20.5 | -8.46 | 7.04 | 2.87 | 13.9 | 13.3 | -0.478 | 22.9 | -8.95
Cc1cc(C(=O)NCCn2nc3ccccn3c2=O)[nH]n1 | 0.567 | 12.8 | -9.12 | -3.1 | 0 | 16.8 | 8.57 | 1.44 | 18.1 | -7.79
